In PubChem BioAssay (EPA / NIEHS):
Calls of active or inactive are those of the source. Rule for the calls: active = hit-call score of the fitted dose curve at least 0.9, where 1 is the maximum; inactive = score below 0.9.

Experiments:
[1] = ATG_CRE_CIS: Attagene CIS-FACTORIAL HepG2 Assay for human cAMP Responsive Element (CRE) binding protein 3 (AID 2282926); settings: HepG2 CRE cis-reporter, Attagene multiplexed mRNA; actives raise or lower the signal
Procedure, shortened: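 Liver-derived HepG2, transfected with a CRE-containing reporter panel, exposed 24 h; transcript levels sized and quantified by capillary electrophoresis of labelled amplicons; signal changes either way referenced to vehicle.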

[2] = molecular target: CCAAT/enhancer-binding protein beta (Homo sapiens) (UniProt P17676); assay: ATG_C_EBP_CIS: Attagene CIS-FACTORIAL HepG2 Assay for human CCAAT/Enhancer Binding Protein (C/EBP) beta (AID 2282927); settings: HepG2 Attagene cis-factorial transcription factor reporter; actives raise or lower the signal
CCAAT/enhancer-binding protein beta (Homo sapiens), sequence (P17676 whole entry, looked up): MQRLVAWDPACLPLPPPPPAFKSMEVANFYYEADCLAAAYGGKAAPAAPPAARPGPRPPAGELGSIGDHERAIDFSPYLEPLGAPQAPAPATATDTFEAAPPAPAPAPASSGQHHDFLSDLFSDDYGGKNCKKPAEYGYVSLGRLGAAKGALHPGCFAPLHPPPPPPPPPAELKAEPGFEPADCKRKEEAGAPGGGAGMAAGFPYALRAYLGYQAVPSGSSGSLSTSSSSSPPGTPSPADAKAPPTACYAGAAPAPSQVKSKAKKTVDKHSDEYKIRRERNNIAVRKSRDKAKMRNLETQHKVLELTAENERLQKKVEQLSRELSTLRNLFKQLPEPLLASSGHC
Procedure, shortened: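 Following a 24 h incubation with test chemical, transfected HepG2 cells yielded RNA whose reporter transcripts were quantified by RT-PCR and fluorescent capillary electrophoresis, with DMSO serving as baseline for bidirectional fitting.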

[3] = molecular target: Aryl hydrocarbon receptor (Homo sapiens) (UniProt P35869); assay: ATG_Ahr_CIS: Attagene CIS-FACTORIAL HepG2 Assay for human Aryl Hydrocarbon Receptor (Ahr) (AID 2282930); settings: HepG2 AhR cis-factorial reporter transcription; actives raise or lower the signal
Aryl hydrocarbon receptor (Homo sapiens), sequence (P35869 whole entry, looked up): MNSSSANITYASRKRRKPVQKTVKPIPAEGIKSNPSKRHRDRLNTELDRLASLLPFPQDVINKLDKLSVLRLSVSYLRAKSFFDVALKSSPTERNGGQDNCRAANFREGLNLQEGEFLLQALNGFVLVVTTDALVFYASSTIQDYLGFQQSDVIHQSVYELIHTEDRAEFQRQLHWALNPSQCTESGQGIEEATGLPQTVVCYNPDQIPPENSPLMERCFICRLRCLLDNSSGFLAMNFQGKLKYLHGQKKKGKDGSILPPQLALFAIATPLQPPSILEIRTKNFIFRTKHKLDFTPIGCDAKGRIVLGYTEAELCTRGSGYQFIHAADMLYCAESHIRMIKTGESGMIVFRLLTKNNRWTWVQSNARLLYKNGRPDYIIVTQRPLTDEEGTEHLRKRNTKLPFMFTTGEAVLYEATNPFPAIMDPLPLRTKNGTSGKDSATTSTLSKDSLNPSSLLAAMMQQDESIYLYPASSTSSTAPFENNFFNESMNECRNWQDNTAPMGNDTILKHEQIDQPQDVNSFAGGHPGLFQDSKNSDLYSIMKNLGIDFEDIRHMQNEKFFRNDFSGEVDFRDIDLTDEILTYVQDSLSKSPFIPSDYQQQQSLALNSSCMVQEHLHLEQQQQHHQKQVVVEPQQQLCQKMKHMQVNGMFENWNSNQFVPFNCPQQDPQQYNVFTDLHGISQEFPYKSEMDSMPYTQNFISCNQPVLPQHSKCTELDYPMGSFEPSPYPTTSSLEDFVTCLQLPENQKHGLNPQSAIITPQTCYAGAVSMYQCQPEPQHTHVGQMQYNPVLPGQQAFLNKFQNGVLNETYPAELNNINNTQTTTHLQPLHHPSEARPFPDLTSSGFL
Procedure, shortened: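 Values derive from bidirectional fitting against DMSO negative control. Underlying signal: cis-element reporter mRNA in transiently transfected HepG2, harvested 24 h post-dose and measured by RT-PCR plus capillary electrophoresis.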

[4] = ATG_AP_1_CIS: Attagene CIS-FACTORIAL HepG2 Assay for human Activator Protein 1 (AP-1) (AID 2282931); settings: HepG2 Attagene cis-factorial AP-1 reporter mRNA; actives raise or lower the signal
Procedure, shortened: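 After 24 h incubation with test chemical, RNA from transfected HepG2 cells was reverse-transcribed, amplified, fluorescently labelled and digested before capillary electrophoresis. Reporters were driven by cis-regulatory promoters; activity fitted bidirectionally versus DMSO.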

[5] = ATG_BRE_CIS: Attagene CIS-FACTORIAL HepG2 Assay for human Bone Morphogenetic Protein (BMP) Response Element (BRE) (AID 2282933); settings: HepG2 BMP response element reporter, Attagene transcription factor profiling; actives raise or lower the signal
Procedure, shortened: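 HepG2 cells transiently transfected with CIS reporter units (endogenous TF activity, BMP response element), dosed 24 h. Reporter mRNA quantified by RT-PCR, fluorescent labelling and capillary electrophoresis; bidirectional fit vs DMSO baseline.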

[6] = ATG_E_Box_CIS: Attagene CIS-FACTORIAL HepG2 Assay for human Enhancer Box (E-box) (AID 2282936); settings: HepG2 E-box cis-reporter transcription, actives raise or lower the signal
Procedure, shortened: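 Endogenous transcription factor activity was sensed in human HepG2 liver cells through transfected cis-promoter reporter units. After 24 h of dosing, total RNA was reverse-transcribed and reporter cDNA resolved by capillary electrophoresis.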

[7] = ATG_M_19_CIS: Attagene CIS-FACTORIAL HepG2 Assay for M19 Transcription Factor (Internal Marker) (AID 2282939); settings: HepG2 Attagene CIS-FACTORIAL M19 internal marker reporter; actives raise or lower the signal
Procedure, shortened: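 HepG2 cells transiently transfected with cis-regulated multiplexed reporter units, dosed 24 h. Reporter mRNA quantified by RT-PCR and capillary electrophoresis; internal background marker fitted bidirectionally versus DMSO.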

[8] = molecular target: Hypoxia-inducible factor 1-alpha (Homo sapiens) (UniProt Q16665); assay: ATG_HIF1a_CIS: Attagene CIS-FACTORIAL HepG2 Assay for human Hypoxia Inducible Factor 1 (HIF1A) (AID 2282951); settings: HepG2 Attagene cis-factorial HIF1a reporter transcription; actives raise or lower the signal
Hypoxia-inducible factor 1-alpha (Homo sapiens), sequence (Q16665 whole entry, looked up): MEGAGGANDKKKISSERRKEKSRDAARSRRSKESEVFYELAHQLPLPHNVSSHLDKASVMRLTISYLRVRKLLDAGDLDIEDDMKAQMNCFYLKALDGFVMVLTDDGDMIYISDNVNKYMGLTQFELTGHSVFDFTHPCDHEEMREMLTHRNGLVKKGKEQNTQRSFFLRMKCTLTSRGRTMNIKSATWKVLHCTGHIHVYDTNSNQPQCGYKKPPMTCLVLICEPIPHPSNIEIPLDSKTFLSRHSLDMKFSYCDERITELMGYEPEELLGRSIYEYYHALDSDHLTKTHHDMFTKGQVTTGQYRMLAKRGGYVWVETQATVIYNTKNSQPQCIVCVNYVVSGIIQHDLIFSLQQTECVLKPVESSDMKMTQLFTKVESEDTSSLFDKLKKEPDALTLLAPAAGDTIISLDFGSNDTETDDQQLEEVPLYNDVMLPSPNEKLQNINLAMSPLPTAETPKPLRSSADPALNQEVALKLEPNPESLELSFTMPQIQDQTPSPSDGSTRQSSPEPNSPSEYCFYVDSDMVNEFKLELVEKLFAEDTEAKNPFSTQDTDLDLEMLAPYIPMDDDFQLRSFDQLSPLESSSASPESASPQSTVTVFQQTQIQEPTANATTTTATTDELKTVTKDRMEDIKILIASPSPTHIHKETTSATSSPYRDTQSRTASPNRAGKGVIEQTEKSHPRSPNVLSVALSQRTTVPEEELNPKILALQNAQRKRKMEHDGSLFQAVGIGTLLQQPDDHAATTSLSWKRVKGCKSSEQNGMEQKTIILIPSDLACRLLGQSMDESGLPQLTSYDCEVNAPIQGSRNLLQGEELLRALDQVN
Procedure, shortened: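 Endogenous-TF cis reporter readout, human HepG2 cells, 24 h incubation; mRNA detected via RT-PCR and capillary electrophoresis fluorescence; DMSO-normalised bidirectional fitting.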

[9] = molecular target: Hepatocyte nuclear factor 6 (Homo sapiens) (UniProt Q9UBC0); assay: ATG_HNF6_CIS: Attagene CIS-FACTORIAL HepG2 Assay for human Hepatocyte Nuclear Factor 6 (HNF6) (AID 2282952); settings: HepG2 Attagene cis-factorial HNF6 reporter transcription; actives raise or lower the signal
Hepatocyte nuclear factor 6 (Homo sapiens), sequence (Q9UBC0 whole entry, looked up, the tested form may be a part): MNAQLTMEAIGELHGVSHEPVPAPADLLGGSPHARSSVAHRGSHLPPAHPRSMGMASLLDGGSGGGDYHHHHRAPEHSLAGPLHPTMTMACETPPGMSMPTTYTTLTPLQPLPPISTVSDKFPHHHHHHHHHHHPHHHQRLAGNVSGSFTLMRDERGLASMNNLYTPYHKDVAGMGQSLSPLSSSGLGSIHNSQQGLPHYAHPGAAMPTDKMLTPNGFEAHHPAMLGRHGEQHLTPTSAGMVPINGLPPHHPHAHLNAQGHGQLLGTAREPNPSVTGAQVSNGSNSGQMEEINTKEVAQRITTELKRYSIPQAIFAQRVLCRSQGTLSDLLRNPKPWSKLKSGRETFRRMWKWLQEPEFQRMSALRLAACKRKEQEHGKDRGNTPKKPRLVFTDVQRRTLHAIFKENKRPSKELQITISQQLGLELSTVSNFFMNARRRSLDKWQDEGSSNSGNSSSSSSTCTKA
Procedure, shortened: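 Twenty-four-hour chemical treatment of reporter-transfected HepG2 cells precedes RNA isolation, DNase-treated reverse transcription and PCR of reporter sequences. Labelled fragments are sized by capillary electrophoresis and fitted bidirectionally versus DMSO.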

[10] = molecular target: Heat shock factor protein 1 (Homo sapiens) (UniProt Q00613); assay: ATG_HSE_CIS: Attagene CIS-FACTORIAL HepG2 Assay for human Heat Shock Transcription Factor 1 (HSE) (AID 2282953); settings: HepG2 HSE cis-reporter, Attagene RNA transcription; actives raise or lower the signal
Heat shock factor protein 1 (Homo sapiens), sequence (Q00613 whole entry, looked up): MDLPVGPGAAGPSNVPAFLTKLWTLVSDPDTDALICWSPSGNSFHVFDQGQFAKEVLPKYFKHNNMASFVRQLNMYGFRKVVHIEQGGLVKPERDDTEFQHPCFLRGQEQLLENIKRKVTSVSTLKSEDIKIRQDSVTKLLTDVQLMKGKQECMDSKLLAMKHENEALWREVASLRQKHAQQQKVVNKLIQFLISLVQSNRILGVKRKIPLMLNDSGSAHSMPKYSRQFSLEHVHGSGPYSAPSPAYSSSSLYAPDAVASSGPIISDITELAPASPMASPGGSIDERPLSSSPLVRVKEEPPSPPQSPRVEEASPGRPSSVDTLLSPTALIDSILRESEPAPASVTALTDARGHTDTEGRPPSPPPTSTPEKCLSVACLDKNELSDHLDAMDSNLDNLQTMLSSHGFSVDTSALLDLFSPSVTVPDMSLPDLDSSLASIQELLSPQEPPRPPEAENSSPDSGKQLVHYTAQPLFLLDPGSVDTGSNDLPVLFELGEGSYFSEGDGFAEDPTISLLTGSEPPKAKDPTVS
Procedure, shortened: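 HepG2 cells transfected with cis-promoter reporter units sensing endogenous transcription factor activity; reporter mRNA quantified 24 h post-dose by RT-PCR and capillary electrophoresis of 6-FAM-labelled products. Bidirectional fitting against DMSO.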

[11] = ATG_TA_CIS: Attagene CIS-FACTORIAL HepG2 Assay for human TA Basal Promoter (AID 2282964); settings: HepG2 Attagene CIS-factorial TA basal promoter reporter; actives raise or lower the signal
Procedure, shortened: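 HepG2 cells transiently transfected with multiple reporter units under cis promoter elements, reporting endogenous transcription factor activity; this endpoint tracks the TA basal promoter as background control. Reporter mRNA after 24 h dosing measured by RT-PCR/capillary electrophoresis; bidirectional fits versus DMSO.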

[12] = ATG_VDRE_CIS: Attagene CIS-FACTORIAL HepG2 Assay for human Vitamin D Receptor Element (VDRE) (AID 2282968); settings: HepG2 VDRE cis-reporter transcription, actives raise or lower the signal
Procedure, shortened: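 Steps: transfect HepG2 with multiple reporter transcription units; dose chemicals 24 h; isolate RNA; RT-PCR; label with 6-FAM primer extension; HpaI digest; capillary electrophoresis. Curves fitted both directions against DMSO.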

[13] = molecular target: X-box-binding protein 1 (Homo sapiens) (UniProt P17861); assay: ATG_Xbp1_CIS: Attagene CIS-FACTORIAL HepG2 Assay for human X-box Binding Protein 1 (XBP1) (AID 2282972); settings: HepG2 XBP1 cis-element reporter, Attagene multiplex; actives raise or lower the signal
X-box-binding protein 1 (Homo sapiens), sequence (P17861 whole entry, looked up): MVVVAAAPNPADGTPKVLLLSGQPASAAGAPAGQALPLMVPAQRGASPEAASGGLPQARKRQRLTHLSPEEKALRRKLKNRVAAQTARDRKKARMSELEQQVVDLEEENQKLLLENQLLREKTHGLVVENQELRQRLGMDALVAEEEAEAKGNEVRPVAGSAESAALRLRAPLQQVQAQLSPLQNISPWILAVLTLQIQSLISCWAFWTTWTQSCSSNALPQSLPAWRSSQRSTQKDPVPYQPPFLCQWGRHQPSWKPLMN
Procedure, shortened: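 Changes in reporter transcript abundance, read by RT-PCR and capillary electrophoresis, reflect endogenous transcription factor activity. Transfected HepG2 cells received compound for 24 hours; DMSO defined baseline for bidirectional analysis.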

[14] = molecular target: Nuclear respiratory factor 1 (Homo sapiens) (UniProt Q16656); assay: ATG_NRF1_CIS: Attagene CIS-FACTORIAL HepG2 Assay for human Nuclear Respiratory Factor 1 (NRF1) Orphan Gene (AID 2282987); settings: HepG2 NRF1 cis-element reporter, Attagene multiplex; actives raise or lower the signal
Nuclear respiratory factor 1 (Homo sapiens), sequence (Q16656 whole entry, looked up): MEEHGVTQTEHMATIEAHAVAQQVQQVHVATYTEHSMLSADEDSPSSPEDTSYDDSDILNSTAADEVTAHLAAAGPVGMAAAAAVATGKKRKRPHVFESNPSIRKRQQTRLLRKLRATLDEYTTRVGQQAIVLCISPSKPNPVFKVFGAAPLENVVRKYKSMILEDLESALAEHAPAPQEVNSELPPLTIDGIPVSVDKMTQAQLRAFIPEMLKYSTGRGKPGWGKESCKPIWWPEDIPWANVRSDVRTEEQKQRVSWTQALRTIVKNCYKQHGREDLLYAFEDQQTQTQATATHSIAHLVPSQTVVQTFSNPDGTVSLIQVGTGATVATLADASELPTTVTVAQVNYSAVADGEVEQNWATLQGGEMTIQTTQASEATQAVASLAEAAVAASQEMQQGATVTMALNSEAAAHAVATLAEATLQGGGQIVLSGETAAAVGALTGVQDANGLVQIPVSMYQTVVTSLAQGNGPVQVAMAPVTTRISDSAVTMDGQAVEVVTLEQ
Procedure, shortened: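 Endogenous factor activity was captured via cis-element-driven reporter transcripts in HepG2 cells. Following 24 h chemical treatment, transcripts were quantified by RT-PCR and capillary electrophoresis.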

[15] = molecular target: Myc proto-oncogene protein (Homo sapiens) (UniProt P01106); assay: ATG_Myc_CIS: Attagene CIS-FACTORIAL HepG2 Assay for human Myelocytomatosis (Myc) Proto-Oncogene Transcription Factor (AID 2282990); settings: HepG2, Attagene cis-reporter transcription factor activity; actives raise or lower the signal
Myc proto-oncogene protein (Homo sapiens), sequence (P01106 whole entry, looked up): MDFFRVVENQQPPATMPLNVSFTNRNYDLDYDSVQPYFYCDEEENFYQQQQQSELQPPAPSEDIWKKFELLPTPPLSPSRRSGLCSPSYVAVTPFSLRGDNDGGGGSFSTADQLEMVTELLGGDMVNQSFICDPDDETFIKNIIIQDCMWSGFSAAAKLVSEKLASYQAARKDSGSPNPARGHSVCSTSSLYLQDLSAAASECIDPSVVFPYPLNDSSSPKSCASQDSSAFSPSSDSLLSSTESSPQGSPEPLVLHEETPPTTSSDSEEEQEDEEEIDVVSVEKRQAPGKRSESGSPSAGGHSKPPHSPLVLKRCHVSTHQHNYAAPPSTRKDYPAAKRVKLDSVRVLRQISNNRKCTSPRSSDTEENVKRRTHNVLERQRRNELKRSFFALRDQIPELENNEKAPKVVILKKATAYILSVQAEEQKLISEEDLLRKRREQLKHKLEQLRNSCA
Procedure, shortened: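 Multiplexed cis-reporter transcription in HepG2 cells after 24 h chemical treatment. Reporter mRNA measured by RT-PCR and capillary electrophoresis fluorescence; activity fitted bidirectionally against DMSO control.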

[16] = ATG_NRF2_ARE_CIS: Attagene CIS-FACTORIAL HepG2 Assay for human Nuclear Factor Erythroid 2 Related Factor 2 (NFR2) response to Antioxidant Response Elements (ARE) (AID 2282992); settings: HepG2 Attagene ARE/NRF2 reporter, transcription factor activity; actives raise or lower the signal
Procedure, shortened: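 Using transiently transfected HepG2 cells exposed for 24 h, reporter mRNA levels were determined by RT-PCR with fluorescent primer extension and capillary electrophoresis, analysed for gain or loss of signal against DMSO.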

[17] = ATG_Oct_MLP_CIS: Attagene CIS-FACTORIAL HepG2 Assay for human Octamer-Binding Transcription Factor (Oct) (AID 2282993); settings: HepG2 Attagene cis-factorial Oct reporter, mRNA; actives raise or lower the signal
Procedure, shortened: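 HepG2 cells transiently transfected with cis-element-driven reporter transcription units (endogenous TF activity); 24 h compound exposure. Reporter mRNA quantified by RT-PCR, 6-FAM labelling, HpaI digestion and capillary electrophoresis; bidirectional fit versus DMSO baseline.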

[18] = molecular target: Cellular tumor antigen p53 (Homo sapiens) (UniProt P04637); assay: ATG_p53_CIS: Attagene CIS-FACTORIAL HepG2 Assay for human p53 Transcription Factor (AID 2282994); settings: HepG2 p53 cis-element reporter, Attagene mRNA; actives raise or lower the signal
Cellular tumor antigen p53 (Homo sapiens), sequence (P04637 whole entry, looked up, the tested form may be a part): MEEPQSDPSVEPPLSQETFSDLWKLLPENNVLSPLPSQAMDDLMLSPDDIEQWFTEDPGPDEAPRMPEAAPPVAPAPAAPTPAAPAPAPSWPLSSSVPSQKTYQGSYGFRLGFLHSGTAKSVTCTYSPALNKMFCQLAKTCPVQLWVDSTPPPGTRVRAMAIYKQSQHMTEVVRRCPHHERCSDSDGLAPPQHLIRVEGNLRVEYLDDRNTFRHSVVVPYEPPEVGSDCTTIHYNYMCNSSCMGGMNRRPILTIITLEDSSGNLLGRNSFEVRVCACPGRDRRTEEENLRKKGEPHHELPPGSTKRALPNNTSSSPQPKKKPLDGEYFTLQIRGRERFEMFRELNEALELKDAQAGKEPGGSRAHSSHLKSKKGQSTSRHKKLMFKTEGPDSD
Procedure, shortened: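 In HepG2 cells, reporter transcription units under cis-regulatory promoters were transiently introduced. Following 24 h treatment, RNA was processed to labelled, digested cDNA fragments read by capillary electrophoresis; fitting was bidirectional versus DMSO.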

[19] = ATG_M_06_CIS: Attagene CIS-FACTORIAL HepG2 Assay for M06 Transcription Factor (Internal Marker) (AID 2282950); settings: HepG2 Attagene CIS-FACTORIAL M06 internal marker reporter; actives raise or lower the signal
Procedure, shortened: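 Internal background marker within multiplexed cis-reporter HepG2 system. Cells transiently transfected, dosed 24 h; reporter mRNA measured by RT-PCR, HpaI digestion and capillary electrophoresis. Bidirectional fit relative to DMSO.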

[20] = ATG_GLI_CIS: Attagene CIS-FACTORIAL HepG2 Assay for human Zinc Finger Protein GLI1 (AID 2282945); settings: HepG2, Attagene cis-factorial reporter mRNA, GLI element; actives raise or lower the signal
Procedure, shortened: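 HepG2 cells transiently transfected with cis-promoter multiplexed reporter units report endogenous transcription factor activity. After 24 h chemical exposure, reporter mRNA was quantified by RT-PCR, 6-FAM labelling, HpaI digestion and capillary electrophoresis, with bidirectional fitting against DMSO.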

Measured: outcome

CNC(=N[N+](=O)[O-])NCC1CCOC1 (stereo unspecified)
not listed: [19] | [20]
inactive: all other assays above

C[N+](C)(C)CC(=O)[O-]
not listed: [8] | [12] | [18] | [20]
inactive: all other assays above

COC(=O)c1ccccc1S(=O)(=O)NC(=O)Nc1nc(C)cc(C)n1
not listed: [10] | [18]
inactive: all other assays above

COc1ccc(CO)cc1
not listed: [20]
inactive: all other assays above
